# Test results from PubChem BioAssay.
# Active and inactive are the calls of the source.
# How the values were obtained:
# [1] = small molecules captured by biotinylated probe aFSTL3 – biochemical, small-molecule microarray, fluorescence 635/667, stem cell growth factor project, primary screen (AID 1064); conditions: higher = more signal;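 further: measures binding of the biotinylated anti-FSTL3 antibody to printed compounds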
# [2] = binders from COS7 lysate, DM2A8 probe, primary screen, torsin A project, cell lysate, small-molecule microarray, fluorescence 635/667 (AID 1065); conditions: higher = more signal, COS7 lysate expressing mutant human TOR1A
# [3] = small molecules captured by biotinylated probe aFGF2 – biochemical, small-molecule microarray, fluorescence 635/667, stem cell growth factor project, primary screen (AID 1067); conditions: higher = more signal;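 further: measures binding of biotinylated aFGF2 protein to printed compounds on slides; z-score merges feature fluorescence and signal-to-noise across triplicate slides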
# [4] = small molecules captured by biotinylated probe aFGF10 – biochemical, small-molecule microarray, fluorescence 635/667, stem cell growth factor project, primary screen (AID 1071); conditions: higher = more signal;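 further: score merges 667 nm spot intensity and signal to noise from triplicate slides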
# [5] = target: Neurogenic locus notch homolog protein 2 (Homo sapiens) (UniProt Q04721); assay: small molecules binding Notch2 protein – biochemical, small-molecule microarray, 635 nm fluorescence, stem cell growth factors, primary screen (AID 1073); conditions: higher = more signal
# [6] = target: Pro-neuregulin-1, membrane-bound isoform (Homo sapiens) (UniProt Q02297); assay: small molecules binding neuregulin-1 protein – biochemical, small-molecule microarray, fluorescence 635/667, psychiatric disease protein project, primary screen (AID 1075); conditions: NRG1 binding, 635 nm fluorescence, higher = more signal;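 further: score combines 667 nm spot fluorescence with signal to noise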
# Pro-neuregulin-1, membrane-bound isoform (Homo sapiens), sequence (Q02297 whole entry, looked up, the tested form may be a part, canonical isoform): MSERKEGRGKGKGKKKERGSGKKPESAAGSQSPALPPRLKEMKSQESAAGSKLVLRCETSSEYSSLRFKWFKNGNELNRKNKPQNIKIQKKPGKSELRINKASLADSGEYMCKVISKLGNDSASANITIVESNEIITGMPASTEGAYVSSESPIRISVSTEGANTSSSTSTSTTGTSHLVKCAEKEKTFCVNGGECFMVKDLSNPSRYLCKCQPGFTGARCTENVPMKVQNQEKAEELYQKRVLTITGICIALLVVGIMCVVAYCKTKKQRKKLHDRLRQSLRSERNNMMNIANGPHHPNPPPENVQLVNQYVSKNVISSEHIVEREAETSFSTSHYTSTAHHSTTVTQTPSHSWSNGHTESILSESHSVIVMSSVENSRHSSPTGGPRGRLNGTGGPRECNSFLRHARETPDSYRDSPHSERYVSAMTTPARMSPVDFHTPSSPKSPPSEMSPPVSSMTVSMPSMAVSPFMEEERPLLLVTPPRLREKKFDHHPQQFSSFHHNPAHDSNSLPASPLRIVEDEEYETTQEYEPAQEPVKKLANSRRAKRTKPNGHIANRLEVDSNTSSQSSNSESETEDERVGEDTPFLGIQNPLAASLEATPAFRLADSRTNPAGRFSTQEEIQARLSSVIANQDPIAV
# [7] = test system: Neuregulin-1 EGF-like domain; assay: small molecules binding NRG1 EGF domain – biochemical, small-molecule microarray, 635 nm fluorescence, primary screen (AID 1081); conditions: higher = more signal;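 further: binding of the protein to compounds printed on small-molecule microarray slides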
# [8] = FRG1 expression reporter modulators in myotubes – cell-based, C2C12 myotubes, firefly/Renilla luciferase, luminescence, FRG1 inhibition for FSHD, primary screen (AID 1084); conditions: FRG1 promoter luciferase, higher = more signal, called active from +8 up or from −8 down
# [9] = small molecules captured by biotinylated probe aFST – biochemical, small-molecule microarray, fluorescence 635/667, stem cell growth factor project, primary screen (AID 1086); conditions: higher = more signal;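 further: score merges 667 nm fluorescence with signal-to-noise of each printed compound spot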
# [10] = binders of probe aHhip on microarray, primary screen, stem cell growth factor project, biochemical, small-molecule microarray, fluorescence 635/667 (AID 1087); conditions: higher = more signal;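 further: score merges spot fluorescence at 667nm with spot signal to noise ratio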
# [11] = test system: PRMT1 (protein arginine N-methyltransferase 1); assay: small molecules binding arginine methyltransferase PRMT1 – biochemical, small-molecule microarray, 635 nm fluorescence, primary screen (AID 1088); conditions: higher = more signal;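 further: binding of Prmt1 protein to compounds spotted on small-molecule microarray slides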
# [12] = growth effects on S. cerevisiae YJM789 – YJM789 clinical isolate, OD600, 24 h, basal, primary screen (AID 1089); conditions: higher = more signal, called active from +8 up or from −8 down;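 further: growth of clinical yeast isolate S. cerevisiae YJM 789 seeded 1000 cells per well; test concentration not given here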
# [13] = S. pombe growth modifiers, basal conditions – strain 972, OD600, 24 h, no modulator, primary screen (AID 1090);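 further: basal condition with compound alone and no growth modifier present; test concentration not given here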; conditions: S. pombe 972 growth, higher = more signal, called active from +8 up or from −8 down
# [14] = budding yeast growth modifiers under rapamycin – strain BY4716, OD600, 96 h, primary screen (AID 1091); further: test concentration not given here; conditions: S. cerevisiae BY4716 + rapamycin, higher = more signal, called active from +8 up or from −8 down
# [15] = target: Torsin-1A-interacting protein 2 (Homo sapiens) (UniProt Q8NFQ8); assay: small molecules binding lysate-expressed LULL1 – cell lysate, human LULL1 lysate, 635/667 nm fluorescence, primary screen (AID 1092); conditions: small-molecule microarray, hLULL1 lysate binding, 635 nm fluorescence; higher = more signal;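 further: probe is lysate of COS7 cells overexpressing human LULL1; score merges per-feature 667 nm fluorescence with signal-to-noise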
# Torsin-1A-interacting protein 2 (Homo sapiens), sequence (Q8NFQ8 whole entry, looked up): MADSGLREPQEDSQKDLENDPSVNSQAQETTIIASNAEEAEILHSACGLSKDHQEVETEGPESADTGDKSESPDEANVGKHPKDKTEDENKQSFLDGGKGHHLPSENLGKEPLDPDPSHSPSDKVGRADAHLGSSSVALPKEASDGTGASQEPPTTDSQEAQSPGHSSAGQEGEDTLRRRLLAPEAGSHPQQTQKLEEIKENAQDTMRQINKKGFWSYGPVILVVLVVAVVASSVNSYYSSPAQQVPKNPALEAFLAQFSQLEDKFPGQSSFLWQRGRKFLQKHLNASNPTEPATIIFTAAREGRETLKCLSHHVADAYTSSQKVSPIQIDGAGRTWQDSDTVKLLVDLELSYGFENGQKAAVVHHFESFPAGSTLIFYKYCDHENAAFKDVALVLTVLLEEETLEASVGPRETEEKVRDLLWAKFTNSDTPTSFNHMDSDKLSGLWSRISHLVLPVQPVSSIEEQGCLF
# [16] = optical density change of DRC41 E. coli – strain DRC41, OD650, 24 h, E. coli filamentation project, primary screen (AID 1093);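 further: MC1000 strain lacking acrAB efflux and sulA so SOS filamentation is blocked; test concentration not given here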; conditions: E. coli DRC41 growth, higher = more signal, called active from +8 up or from −8 down
# [17] = probe aLefty2 binding to arrayed compounds – biochemical, biotinylated probe, 635/667 nm fluorescence, primary screen (AID 1094); conditions: small-molecule microarray, higher = more signal;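 further: score merges spot fluorescence near 667 nm with spot signal-to-noise ratio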
# [18] = test system: Noggin (protein binding on small-molecule microarray); assay: small molecules binding Noggin protein – biochemical, 635/667 nm fluorescence, primary screen (AID 1095); conditions: 635 nm fluorescence, higher = more signal;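 further: score merges 667 nm feature fluorescence with signal to noise over triplicate slides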
# [19] = target: Neurogenic locus notch homolog protein 3 (Homo sapiens) (UniProt Q9UM47); assay: small molecules binding NOTCH3 protein – biochemical, 635/667 nm fluorescence, primary screen (AID 1096); conditions: small-molecule microarray, 635 nm fluorescence, higher = more signal
# Neurogenic locus notch homolog protein 3 (Homo sapiens), sequence (Q9UM47 whole entry, looked up): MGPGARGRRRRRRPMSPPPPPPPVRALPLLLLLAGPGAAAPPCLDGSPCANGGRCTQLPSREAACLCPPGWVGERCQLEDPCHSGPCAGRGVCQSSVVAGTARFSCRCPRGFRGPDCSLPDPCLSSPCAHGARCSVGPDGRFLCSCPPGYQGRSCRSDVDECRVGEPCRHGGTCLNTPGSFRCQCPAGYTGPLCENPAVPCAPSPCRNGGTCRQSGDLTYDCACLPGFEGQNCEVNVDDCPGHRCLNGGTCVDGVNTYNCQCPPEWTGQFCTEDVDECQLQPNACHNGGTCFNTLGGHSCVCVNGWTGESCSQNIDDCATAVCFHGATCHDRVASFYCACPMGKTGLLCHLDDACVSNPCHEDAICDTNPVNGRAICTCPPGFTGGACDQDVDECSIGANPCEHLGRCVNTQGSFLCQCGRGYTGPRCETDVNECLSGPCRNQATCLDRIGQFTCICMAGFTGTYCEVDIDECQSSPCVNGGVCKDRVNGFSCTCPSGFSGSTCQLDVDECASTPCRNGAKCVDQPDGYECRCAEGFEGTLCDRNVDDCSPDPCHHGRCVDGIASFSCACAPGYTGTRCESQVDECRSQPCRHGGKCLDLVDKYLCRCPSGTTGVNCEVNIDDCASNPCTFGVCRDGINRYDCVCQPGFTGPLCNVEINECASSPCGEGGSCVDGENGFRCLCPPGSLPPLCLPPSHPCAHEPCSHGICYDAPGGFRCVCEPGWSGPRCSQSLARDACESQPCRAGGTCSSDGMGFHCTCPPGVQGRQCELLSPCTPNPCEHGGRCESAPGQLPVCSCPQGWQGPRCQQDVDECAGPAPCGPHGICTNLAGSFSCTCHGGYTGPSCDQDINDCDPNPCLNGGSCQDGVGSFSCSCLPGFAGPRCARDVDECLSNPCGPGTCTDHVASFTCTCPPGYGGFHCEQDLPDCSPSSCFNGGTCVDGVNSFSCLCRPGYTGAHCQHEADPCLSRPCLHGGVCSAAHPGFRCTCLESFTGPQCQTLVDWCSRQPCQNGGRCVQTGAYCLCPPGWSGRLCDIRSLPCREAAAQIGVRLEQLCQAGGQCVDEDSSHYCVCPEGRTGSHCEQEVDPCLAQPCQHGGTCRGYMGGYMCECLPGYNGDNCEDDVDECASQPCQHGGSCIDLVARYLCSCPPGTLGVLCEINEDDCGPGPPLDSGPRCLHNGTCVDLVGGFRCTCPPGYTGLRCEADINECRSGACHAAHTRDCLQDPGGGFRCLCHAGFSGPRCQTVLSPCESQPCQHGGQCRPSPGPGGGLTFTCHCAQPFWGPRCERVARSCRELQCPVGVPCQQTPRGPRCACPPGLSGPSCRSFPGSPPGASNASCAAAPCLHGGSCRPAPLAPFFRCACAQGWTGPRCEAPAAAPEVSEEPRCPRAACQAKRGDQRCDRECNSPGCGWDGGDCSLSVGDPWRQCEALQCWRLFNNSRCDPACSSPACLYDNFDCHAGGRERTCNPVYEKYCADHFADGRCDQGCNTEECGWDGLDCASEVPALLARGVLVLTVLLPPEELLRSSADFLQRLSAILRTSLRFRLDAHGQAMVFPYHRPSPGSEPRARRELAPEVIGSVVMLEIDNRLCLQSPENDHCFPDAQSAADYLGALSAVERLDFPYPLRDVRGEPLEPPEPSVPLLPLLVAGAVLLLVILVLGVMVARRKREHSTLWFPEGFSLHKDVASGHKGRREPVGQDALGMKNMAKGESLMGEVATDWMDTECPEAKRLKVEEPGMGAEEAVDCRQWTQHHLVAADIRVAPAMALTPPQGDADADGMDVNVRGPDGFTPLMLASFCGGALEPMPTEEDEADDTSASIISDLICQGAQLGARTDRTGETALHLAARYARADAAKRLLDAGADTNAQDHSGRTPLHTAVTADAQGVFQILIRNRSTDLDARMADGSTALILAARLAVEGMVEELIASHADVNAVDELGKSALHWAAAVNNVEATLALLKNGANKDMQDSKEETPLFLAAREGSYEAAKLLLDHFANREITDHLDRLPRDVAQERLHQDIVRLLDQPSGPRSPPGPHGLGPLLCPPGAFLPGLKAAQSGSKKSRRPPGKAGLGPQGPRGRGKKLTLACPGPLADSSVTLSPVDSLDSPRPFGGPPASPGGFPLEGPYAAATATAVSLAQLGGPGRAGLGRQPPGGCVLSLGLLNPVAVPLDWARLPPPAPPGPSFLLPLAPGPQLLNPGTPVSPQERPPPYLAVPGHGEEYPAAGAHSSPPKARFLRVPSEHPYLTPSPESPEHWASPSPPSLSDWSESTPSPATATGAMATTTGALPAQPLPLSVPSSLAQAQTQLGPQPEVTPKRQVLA
# [20] = probe aEGFR binding to arrayed compounds – biochemical, biotinylated probe, 635/667 nm fluorescence, primary screen (AID 1097); conditions: small-molecule microarray, higher = more signal;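 further: probe is a biotinylated anti-EGFR antibody binding compounds printed on slides; score combines fluorescence near 667 nm and signal to noise of each spot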
Compound,composite z-score [1],composite z-score [2],composite z-score [3],composite z-score [4],composite z-score [5],composite z-score [6],composite z-score [7],z-score [8],composite z-score [9],composite z-score [10],composite z-score [11],z-score [12],z-score [13],z-score [14],composite z-score [15],z-score [16],composite z-score [17],composite z-score [18],composite z-score [19],composite z-score [20]
C=CCC(OC(C)=O)[C@@H]1[C@@H](N(Cc2ccc(-c3ccccc3)cc2)C(=O)Cc2ccc(F)cc2)c2cc(OCCCO)ccc2N1C(=O)Cc1ccc(OC)cc1 (stereo not given in full),-0.134,0.132,-0.172,0.295,-0.437,0.0936,-0.438,-0.528 (inactive),0.121,-0.175,-0.712,0.111 (inactive),0.278 (inactive),-0.0946 (inactive),0.311,0.245 (inactive),0.0731,-0.128,-0.241,-0.204
COCCOC(=O)N1C(=O)[C@@]2(c3cc(C#Cc4ccc(OC)cc4)ccc31)[C@H](C(=O)Nc1nc3ccccc3s1)[C@H]1C(=O)O[C@H](c3ccccc3)[C@H](c3ccccc3)N1[C@@H]2c1ccc(O)cc1,0.0683,-0.164,0.0289,0.445,1.06,1.19,1.22,2.65 (inactive),0.286,0.282,1.55,0.903 (inactive),0.842 (inactive),1.16 (inactive),2.74,1.57 (inactive),-0.0071,1.55,1.08,0.213
O[C@@H](Cc1ccccc1)[C@@H](/C=C/C1CC1)N(CC#Cc1ccccc1)Cc1cccc(Cl)c1,1.39,-0.393,-0.129,-1.06,-1.32,-0.34,-0.162,-0.976 (inactive),-0.959,-0.227,-0.235,0.949 (inactive),0.322 (inactive),-0.0243 (inactive),-0.0561,1.37 (inactive),0.146,-1.4,-1.08,-0.398
O=C1C2C=CC(C(O)c3ccc(Br)cc3)N(Nc3ccccc3F)C2C(=O)N1c1ccccc1 (stereo not given),-0.436,0.536,0.0181,0.178,0.776,1.11,1.06,-1.55 (inactive),0.68,-0.0346,0.566,-1.16 (inactive),-0.435 (inactive),-1.26 (inactive),2.97,0.569 (inactive),-0.103,-0.231,0.626,-0.112
COc1ccc([Si](C)(C)[C@@H]2[C@@H](CCO)O[C@]3(C(=O)N(Cc4ccc(N5CCCCC5=O)cc4)c4ccccc43)[C@H]2C)cc1,-0.343,0.299,0.0344,0.913,0.0177,0.919,1.15,-4.78 (inactive),0.203,0.0373,1.53,-0.102 (inactive),0.0767 (inactive),3.05 (inactive),2.09,1.2 (inactive),-0.181,0.731,1.11,-0.0828
C=CCC(OC(C)=O)[C@@H]1[C@@H](N(Cc2ccc(-c3cccc(C(F)(F)F)c3)o2)C(=O)c2ccc(-c3ccccc3)cc2)c2cc(OCCCO)ccc2N1C(=O)c1ccc2ccccc2n1 (stereo not given in full),-0.0375,-0.246,-0.0266,0.306,0.0588,0.0617,-0.385,-0.379 (inactive),0.77,-0.0237,-1.08,0.672 (inactive),0.789 (inactive),0.847 (inactive),-0.244,-0.656 (inactive),-0.0063,-0.0955,0.0478,-0.0656
COC(=O)[C@@]1(Cc2ccc(F)cc2)[C@H]2c3cc(C(=O)N(C)C)n(CCc4ccc(O)c(OC)c4)c3C[C@H]2CN1C(=O)c1ccccc1,1.71,0.245,0.735,1.27,1.27,-0.0157,1.03,0.245 (inactive),1.7,0.372,-0.646,0.503 (inactive),0.459 (inactive),0.689 (inactive),1.01,-0.849 (inactive),1.42,0.446,0.237,1.25
CCCCC(=C=CC[C@@H](O)c1ccccc1OCCO)C[C@@H](O)COCc1ccccc1,-0.0745,0.0282,-0.101,-0.333,-0.768,0.852,0.115,-2.9 (inactive),-0.462,-0.201,1.13,-1.69 (inactive),-2.1 (inactive),-1.26 (inactive),1.91,1.31 (inactive),-0.166,0.404,0.185,-0.209
[N-]=[N+]=NCc1ccccc1C[C@@]1(C(=O)N2CCCCC2)N=C(c2ccc(OCCCO)cc2)O[C@@H]1c1ccccc1,0.0156,0.317,-0.0958,0.108,1.09,1.15,0.825,-3.91 (inactive),0.301,-0.0457,0.424,0.591 (inactive),1.08 (inactive),32.6 (active),2.2,0.685 (inactive),-0.0261,-0.578,-0.426,0.159
COC(=O)c1nc2oc1CC[C@@H](CO)NC(=O)N(C)Cc1cnnn1C[C@H](Cc1ccccc1)NC2=O,-0.195,-0.328,-0.062,-0.135,-0.444,0.243,0.434,-0.988 (inactive),-1.08,-0.314,0.0909,-1.04 (inactive),0.127 (inactive),-0.335 (inactive),0.715,1.27 (inactive),-0.331,0.419,-0.139,-0.287
